Records with an inconclusive call do not appear. A call without a number means that no potency is given here. The source made the active and inactive calls. Unless noted, calls come from the whole dose curve; as a rule, active = well fitted curve in the direction sought with a large enough effect in the repeat runs; inconclusive = weak or mixed curves; inactive = no such curve, though single readings can be large; an effect the other way counts as inactive or inconclusive.
Tests used:
[1] = qHTS assay to identify small molecule agonists of the peroxisome proliferator-activated receptor delta (PPARd) signaling pathway - cell viability counter screen (AID 743211); note: nearly all actives have a fitted effect of over 55% in size; note: potency is the fitted concentration of half-maximal effect
Outline: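 PPARd-bla HEK293H cells (3000/well) were pre-incubated 5 h at 37 C, then exposed to compound for 17 h at 37 C. After 2 h with LiveBLAzer substrate, CellTiter-Glo was added to the same wells; luminescence read after 30 min at room temperature.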

[2] = qHTS assay to identify small molecule antagonists of the peroxisome proliferator-activated receptor delta (PPARd) signaling pathway - cell viability counter screen (AID 743213); note: nearly all actives have a fitted effect of over 50% in size; note: potency is the fitted concentration of half-maximal effect
Outline: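 Viability counter-screen, qHTS format: PPARd-bla HEK293H, L165041 300 nM final, 17 h compound exposure at 37 C, CellTiter-Glo luminescence after 30 min RT.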

[3] = qHTS assay to identify small molecule agonists of the farnesoid-X-receptor (FXR) signaling pathway - cell viability counter screen (AID 743218); note: nearly all actives have a fitted effect of over 45% in size; note: potency is the fitted concentration of half-maximal effect
Outline: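 HEK 293T FXR-bla cells; 5 h pre-incubation, 16 h compound exposure at 37 C; LiveBLAzer substrate 2 h RT, then CellTiter-Glo 30 min RT, luminescence.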

[4] = qHTS assay to identify small molecule antagonists of the farnesoid-X-receptor (FXR) signaling pathway - cell viability counter screen (AID 743221; active = well fitted cell-killing curve with a large enough effect in the repeat runs, not every such curve was filed as active; note: nearly all actives have a fitted effect of over 50% in size)
Outline: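 GeneBLAzer FXR-UAS-bla HEK 293T cells, compound plus chenodeoxycholic acid (50 uM final), 16 h at 37 C. CellTiter-Glo added to the same wells after the beta-lactamase read; luminescence read after 30 min at room temperature as viability.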

[5] = molecular target: Vitamin D3 receptor (Homo sapiens) (UniProt P11473); experiment: qHTS assay to identify small molecule agonists of the vitamin D receptor (VDR) signaling pathway (AID 743222; calls by dose curve)
Chain of Vitamin D3 receptor (Homo sapiens) (P11473 whole entry, looked up): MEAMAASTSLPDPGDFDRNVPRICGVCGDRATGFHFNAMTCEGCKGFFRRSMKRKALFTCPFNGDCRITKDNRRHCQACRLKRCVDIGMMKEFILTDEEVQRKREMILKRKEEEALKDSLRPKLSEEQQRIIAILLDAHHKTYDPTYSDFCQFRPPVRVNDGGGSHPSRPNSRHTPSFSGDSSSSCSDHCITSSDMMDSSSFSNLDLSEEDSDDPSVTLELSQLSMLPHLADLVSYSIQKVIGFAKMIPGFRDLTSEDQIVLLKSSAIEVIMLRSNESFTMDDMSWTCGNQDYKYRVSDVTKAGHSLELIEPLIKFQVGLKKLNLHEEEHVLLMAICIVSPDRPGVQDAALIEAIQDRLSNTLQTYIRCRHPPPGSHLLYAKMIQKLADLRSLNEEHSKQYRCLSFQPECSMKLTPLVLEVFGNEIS
Outline: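 VDR-bla cells, 2,000/well; 4 h preincubation 37C; cpd (DMSO) 16 h; LiveBLAzer B/G substrate 2 h RT; fluorescence intensity read.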

[6] = molecular target: Vitamin D3 receptor (Homo sapiens) (UniProt P11473); experiment: qHTS assay to identify small molecule antagonists of the vitamin D receptor (VDR) signaling pathway (AID 743223; active = well fitted inhibition curve with a large enough effect in the signal ratio in the repeat runs, not every such curve was filed as active; the % refers to the signal ratio)
Outline: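 VDR-bla cells were treated with compound plus 3 nM final 1alpha,25-dihydroxyvitamin D3 for 16 h at 37C. Beta-lactamase reporter read by B/G FRET substrate fluorescence after 2 h at room temperature. qHTS format.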

[7] = molecular target: Bile acid receptor (Homo sapiens) (UniProt Q96RI1); experiment: qHTS assay to identify small molecule antagonists of the farnesoid-X-receptor (FXR) signaling pathway (AID 743217; active = well fitted inhibition curve with a large enough effect in the signal ratio in the repeat runs, not every such curve was filed as active; the % refers to the signal ratio)
Chain of Bile acid receptor (Homo sapiens) (Q96RI1 whole entry, looked up): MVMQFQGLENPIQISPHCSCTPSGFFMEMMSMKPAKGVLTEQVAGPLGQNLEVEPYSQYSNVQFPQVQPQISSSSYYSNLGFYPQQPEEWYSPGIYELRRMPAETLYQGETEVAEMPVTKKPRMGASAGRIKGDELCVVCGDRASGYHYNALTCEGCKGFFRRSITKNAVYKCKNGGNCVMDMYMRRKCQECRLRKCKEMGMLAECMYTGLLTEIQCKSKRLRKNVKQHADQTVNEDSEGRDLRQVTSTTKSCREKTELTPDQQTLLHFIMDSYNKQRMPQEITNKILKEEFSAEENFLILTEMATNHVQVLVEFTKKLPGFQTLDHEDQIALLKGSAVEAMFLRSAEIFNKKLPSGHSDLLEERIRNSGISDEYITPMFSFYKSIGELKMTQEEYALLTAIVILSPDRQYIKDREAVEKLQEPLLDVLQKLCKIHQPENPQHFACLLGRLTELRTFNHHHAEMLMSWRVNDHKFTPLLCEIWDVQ
Outline: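 HEK 293T FXR-UAS-bla, 5000 cells/well; compound + CDCA 50 uM final; 16 h, 37 °C; B/G FRET substrate 2 h RT; fluorescence.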

[8] = molecular target: Bile acid receptor (Homo sapiens) (UniProt Q96RI1); experiment: qHTS assay to identify small molecule agonists of the farnesoid-X-receptor (FXR) signaling pathway (AID 743220; active = well fitted activation curve with a large enough effect in the signal ratio in the repeat runs, not every such curve was filed as active; the % refers to the signal ratio)
Outline: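 Beta-lactamase reporter under UAS control in GeneBLAzer FXR HEK 293T cells (5000/well) measured with LiveBLAzer FRET substrate after 2 h at room temperature. Compound exposure lasted 16 h at 37C.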

[9] = molecular target: Peroxisome proliferator-activated receptor delta (Homo sapiens) (UniProt Q03181); experiment: qHTS assay to identify small molecule agonists of the peroxisome proliferator-activated receptor delta (PPARd) signaling pathway (AID 743212; calls by dose curve)
Chain of Peroxisome proliferator-activated receptor delta (Homo sapiens) (Q03181 whole entry, looked up): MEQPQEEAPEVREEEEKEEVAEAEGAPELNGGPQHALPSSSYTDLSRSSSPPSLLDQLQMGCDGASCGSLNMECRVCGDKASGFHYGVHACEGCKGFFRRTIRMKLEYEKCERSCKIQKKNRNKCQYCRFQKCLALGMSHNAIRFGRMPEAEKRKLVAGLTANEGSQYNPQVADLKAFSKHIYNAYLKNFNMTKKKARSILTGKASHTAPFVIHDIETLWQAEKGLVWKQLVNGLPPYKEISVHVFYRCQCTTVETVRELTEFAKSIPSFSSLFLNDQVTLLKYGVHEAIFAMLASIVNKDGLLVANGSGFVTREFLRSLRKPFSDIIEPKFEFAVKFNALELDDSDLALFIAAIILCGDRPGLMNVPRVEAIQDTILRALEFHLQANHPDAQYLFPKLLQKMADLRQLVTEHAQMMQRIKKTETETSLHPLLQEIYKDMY
Outline: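 GeneBLAzer PPARd UAS-bla HEK293H cells (beta-lactamase reporter under UAS control), plated and rested 5 h at 37 C, then exposed to compounds in DMSO at 37 C; LiveBLAzer B/G FRET substrate added, 2 h room temperature, fluorescence read.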

[10] = molecular target: Peroxisome proliferator-activated receptor delta (Homo sapiens) (UniProt Q03181); experiment: qHTS assay to identify small molecule antagonists of the peroxisome proliferator-activated receptor delta (PPARd) signaling pathway (AID 743215; active = well fitted inhibition curve with a large enough effect in the signal ratio in the repeat runs, not every such curve was filed as active; the % refers to the signal ratio;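 note: cells stimulated with agonist L165041 at 300 nM final during compound exposure; series mostly up to about 62 µM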)
Outline: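 Read-out is beta-lactamase FRET fluorescence, measured 2 h after substrate addition at room temperature. Beforehand, UAS-bla HEK293H cells carrying the PPARd reporter were exposed to compounds with L165041 at 300 nM final for 17 h at 37 C.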

SMILES | Potency [1] | Potency [2] | Potency [3] | outcome [4] | outcome [5] | outcome [6] | outcome [7] | outcome [8] | outcome [9] | outcome [10]
CC1=C(CC(=O)O)c2cc(F)ccc2/C1=C\c1ccc(S(C)(=O)=O)cc1 | inactive | inactive | inactive | inactive | – | – | – | – | – | –
CC(C)NCC(O)COc1ccc(CCOCC2CC2)cc1 (stereo not given) | inactive | inactive | inactive | inactive | inactive | inactive | – | – | – | –
NC1=NCC2c3ccccc3Cc3ccccc3N12 (stereo not given) | inactive | inactive | inactive | inactive | – | inactive | – | – | – | –
Clc1cccc(-c2cc(Cl)cc(Cl)c2)c1 | inactive | inactive | – | inactive | inactive | inactive | – | – | – | –
CCCOCCC | inactive | inactive | inactive | inactive | inactive | – | – | – | – | –
ClC(Cl)Cl | inactive | inactive | inactive | – | – | inactive | inactive | inactive | – | –
CCCNC(C)C(=O)Nc1c(C)csc1C(=O)OC (stereo not given) | inactive | inactive | inactive | inactive | inactive | inactive | – | – | – | –
CCCC(CCC)(C(=O)OCC)C(=O)OCC | inactive | inactive | inactive | – | – | inactive | inactive | inactive | – | –
CCOc1ccc2nc(N)sc2c1 | inactive | inactive | inactive | inactive | – | – | – | – | – | –
C=O | inactive | inactive | inactive | – | inactive | inactive | – | – | – | –
CC(C)CCCCCCc1ccc(OCCOCCO)cc1 | inactive | inactive | inactive | inactive | inactive | – | – | – | – | –
COC(C)CCO (stereo not given) | inactive | inactive | inactive | inactive | inactive | inactive | – | – | – | –
CC(=O)Oc1cc(C(C)C)c(OCCN(C)C)cc1C | inactive | inactive | inactive | inactive | – | inactive | – | – | – | –
NC(=O)Cc1cccc(C(=O)c2ccccc2)c1N | inactive | inactive | inactive | – | – | inactive | inactive | inactive | – | –
CC/C=C\CCOC(=O)C(C)C | inactive | inactive | inactive | – | – | inactive | – | – | – | –
CC1=NN(c2cc(Cl)c(S(=O)(=O)O)cc2Cl)C(=O)C1N=Nc1ccc(S(=O)(=O)O)cc1 (stereo not given) | inactive | inactive | inactive | inactive | – | inactive | – | – | – | –
CC1(O)CSC(C)(O)CS1 (stereo not given) | inactive | inactive | inactive | – | – | – | – | inactive | – | –
CC(=O)O[C@H]1CC[C@@]2(C)C(=CC[C@@H]3[C@@H]2CC[C@]2(C)C(C(C)=O)=CC[C@@H]32)C1 | inactive | inactive | inactive | inactive | – | inactive | – | – | – | –
COc1ccc2nc(NC(=O)Nc3ccccc3)sc2c1 | inactive | inactive | inactive | inactive | inactive | inactive | – | – | – | –
CC1(C)O[C@@H]2C[C@H]3[C@@H]4CCC5=CC(=O)CC[C@]5(C)[C@@]4(F)[C@@H](O)C[C@]3(C)[C@]2(C(=O)CCl)O1 | inactive | inactive | – | inactive | inactive | – | inactive | – | – | –
CCCCC1CCC(=O)O1 (stereo not given) | inactive | inactive | inactive | – | – | – | – | – | – | –

SMILES | Potency [1] | Potency [2] | Potency [3] | outcome [4] | outcome [5] | outcome [6] | outcome [7] | outcome [8] | outcome [9] | outcome [10]
CN(C)CC[C@@H](c1ccc(Cl)cc1)c1ccccn1 | inactive | inactive | inactive | inactive | – | – | – | – | – | –
Cc1cc2nc(N)sc2cc1C | inactive | – | inactive | inactive | – | inactive | inactive | inactive | – | –
c1ccc(CN(CC2=NCCN2)c2ccccc2)cc1 | – | inactive | inactive | inactive | inactive | – | – | – | – | –
Cc1nc(-c2ccccn2)ncc1C(=O)Nn1cc(C)c2cc(F)ccc21 | – | inactive | inactive | inactive | inactive | inactive | inactive | – | inactive | –
NC(=O)NS(=O)(=O)c1ccc(Cl)cc1 | – | – | inactive | inactive | – | inactive | inactive | inactive | – | inactive
CN1CCN(C2=Nc3ccccc3Oc3ccc(Cl)cc32)CC1 | inactive | – | – | – | – | inactive | – | – | – | inactive
CCOC(=O)COc1ccc2c(c1)CC(NCC(O)c1cccc(Cl)c1)CC2 (stereo not given) | – | inactive | inactive | inactive | – | inactive | – | – | – | inactive
COc1cc2c(cc1N)oc1ccccc12 | – | – | – | inactive | – | inactive | inactive | inactive | – | inactive
CCOC(=O)CS | – | inactive | inactive | – | inactive | inactive | inactive | inactive | inactive | inactive
Cc1c[nH]c(=S)[nH]c1=O | – | 55.1 µM (active) | inactive | – | – | inactive | – | – | – | –
C[C@@H](N)C(=O)O | – | inactive | inactive | inactive | – | inactive | – | – | – | –
CCC(=O)c1ccc2c(c1)N(CCCN(C)C)c1ccccc1S2 | 29.8 µM (active) | – | – | – | – | – | inactive | inactive | – | –
CCCCOc1cc(C(=O)NCCN(CC)CC)c2ccccc2n1 | – | – | inactive | – | – | – | – | – | – | –
CCN(CCCc1ccccc1)CCCc1ccccc1 | inactive | – | inactive | inactive | inactive | inactive | inactive | inactive | – | inactive
CN(C)C(=O)NC1(c2ccccc2)CCN(CCC[C@]2(c3ccc(Cl)c(Cl)c3)CCCN(C(=O)c3ccccc3)C2)CC1 | 9.28 µM (active) | – | 11.7 µM (active) | – | – | – | – | – | – | inactive
O=C1N(c2ccccc2)c2ccccc2C1(Cc1ccncc1)Cc1ccncc1 | inactive | – | – | inactive | inactive | – | – | – | – | inactive
CCN(O)CC | inactive | – | inactive | – | inactive | inactive | – | – | – | inactive
O=C(O)c1ccccc1Nc1cc(Cl)ccc1C(=O)O | – | – | inactive | inactive | – | inactive | – | – | – | –
CC(C)c1ccccc1 | – | – | inactive | inactive | – | inactive | inactive | inactive | – | –
CCCCCCCCc1ccc(S(=O)(=O)O)cc1 | 43.3 µM (active) | – | inactive | inactive | inactive | inactive | inactive | inactive | – | inactive
CCCCC(=O)O[C@]1(C(=O)CO)[C@H](C)C[C@H]2[C@@H]3CCC4=CC(=O)C=C[C@]4(C)[C@@]3(F)[C@@H](O)C[C@@]21C | inactive | – | inactive | inactive | inactive | inactive | – | – | – | –

SMILES | Potency [1] | Potency [2] | Potency [3] | outcome [4] | outcome [5] | outcome [6] | outcome [7] | outcome [8] | outcome [9] | outcome [10]
COC(=O)c1ccc2cc(C(=O)OC)ccc2c1 | inactive | – | inactive | inactive | – | – | – | – | – | –
CN(CCCN1c2ccccc2CCc2ccccc21)CC(=O)c1ccc(Cl)cc1 | – | inactive | inactive | inactive | – | inactive | inactive | inactive | inactive | inactive
CC1CN(c2ccccc2)NC1=O (stereo not given) | – | inactive | inactive | inactive | – | – | inactive | inactive | inactive | inactive
CC[C@H]1CC[C@H](NCc2cc3c(cc2OC)[C@H]2C[C@H]2C(=O)N3C)[C@H](c2ccccc2)N1 | – | – | inactive | inactive | – | – | – | – | inactive | –
CC(C)NC[C@@H](O)COc1cccc2ccccc12 | – | – | inactive | inactive | inactive | inactive | inactive | inactive | – | –
CC(C)O | – | – | inactive | inactive | – | inactive | inactive | inactive | inactive | –
COc1ccc(Nc2ccc(OC)cc2)cc1 | inactive | – | inactive | inactive | inactive | inactive | – | inactive | – | –
C=CCCC=C | inactive | – | inactive | inactive | – | – | inactive | inactive | – | inactive
CCCCNCCCC | inactive | – | inactive | inactive | inactive | inactive | – | – | – | inactive
CCOc1ccc(NC(N)=O)cc1 | inactive | – | inactive | inactive | inactive | – | inactive | inactive | – | –
CCCCNC(=S)NCCCC | – | inactive | inactive | inactive | inactive | inactive | – | – | – | –
NS(=O)(=O)c1cc(-c2nn[nH]n2)c(NCc2cccs2)cc1Cl | – | inactive | inactive | inactive | inactive | inactive | – | – | – | inactive
CCCOc1ccc2c(c1)CC[C@@H]1[C@@H]2CC[C@]2(C)C(OC)CC[C@@H]12 (stereo not given in full) | – | inactive | inactive | inactive | inactive | – | – | – | inactive | inactive
CCN(CC)CCOc1ccc(Cc2ccccc2)cc1 | – | – | – | – | – | – | – | – | inactive | inactive
CCCCCCCCCCCCOCCOS(=O)(=O)O | – | – | inactive | – | inactive | – | – | – | – | –
O=Cc1ccc(O)c(O)c1O | – | – | inactive | inactive | – | – | inactive | inactive | – | –
CN1CCN(C2=Nc3cc(F)ccc3Cc3ccccc32)CC1 | – | inactive | inactive | – | inactive | inactive | inactive | inactive | – | inactive
Cc1ccccc1C(=O)Nc1ccc(C(=O)N2CCCC(O)c3cc(Cl)ccc32)c(C)c1 (stereo not given) | – | inactive | inactive | inactive | inactive | – | – | inactive | – | –
CCCCc1ccc2nc(NC(=O)OC)[nH]c2c1 | – | inactive | inactive | inactive | inactive | – | – | inactive | – | –

— PubChem BioAssay (Tox21)
